The values below come from PubChem BioAssay AID904 (National Center for Advancing Translational Sciences (NCATS), 2007).

Out of some 55,000 compounds screened, about 530 (0.96%) were called active. About 7% were inconclusive and are not listed. The call rests on the fitted dose curve; in most records, active means well fitted cell-killing curve with a large enough effect; inconclusive means small, poorly fitted or top-dose-only effect; inactive means no such curve, though single readings can be large or run the other way. Shown is part of a subset that was picked to be rich in actives. Where a call stands in place of a potency, no number is given.
Potency means the concentration at half of the fitted maximal effect.

A short description of the assay: qHTS Screen for Compounds that Selectively Target Cancer Cells with p53 Mutations: Cytotoxicity of p53 Null Cells at the Nonpermissive Temperature. Further: nearly all actives have a fitted effect of over 50% in size. To be noted: H1299 p53-null (neo) cells, 39C, ATPlite viability, 24 h; series mostly up to 46.1 µM. The text has this: NIH Chemical Genomics Center [NCGC] NIH Molecular Libraries Screening Centers Network [MLSCN] MLSCN Grant: 1 X01 MH079844-01 Assay Submitter (PI): Dr. SUN, YI, University of Michigan NCGC Assay Overview: Synthetic Lethal Screen for Compounds to Kill Cancer Cells with p53 Mutation. Tumor suppressor gene p53 serves as a major cellular barrier against tumorigenesis. […] The goal of this screening is to identify small molecule probes that selectively kill cancer cells with mutations in p53. This screening was carried out using two lines of H1299 lung cancer cells. The H1299-p53 A138V line express a temperature sensitive p53 mutant (p53ts) in which the mutant p53 protein (A138V) is in the mutant confirmation when grown at 39C (the nonpermissive temperature) and in the wild type conformation when grown at 32C (the permissive temperature). A H1299-neo line (p53 null) grown at both 39C and 32C were used as counter-screens to filter out false positive associated with temperature shifting. The small molecular compounds that selectively target mutant p53-containing cancer cells were selected as candidate probes for further study. A cytotoxicity assay based on the measurement of ATP contents in cells was used in this screen. Concentration-responses of all the compounds in the library collection were determined in qHTS using the cell lines and temperature conditions as above.
NCGC Assay Protocol Summary: Both the H1299-p53A138V and H1299-neo cell lines were provided by Dr.Yi Sun, a PI at the University Michigan. The cells were maintained and cultured at 37C. The resuspended frozen cells were used to plate the cells in the 1536-well assay plates at a density of 600 cells per well in 5 ul medium. The assay plates with the cells were incubated at 37C for 16 to 30 hours before the experiments. The library compounds in DMSO solution were added to the cells in assay plates and incubated 24 hours at 39C (for mutant p53 conformation) or 32C (for normal p53 conformation as control). An ATP_lite assay kit (PerkinElmer) was used to determine the cell viability. Tomaxifen (100uM) was used as the positive control for cell killing. Data were normalized to the controls for basal activity (DMSO only) and 100% killing (100uM tamoxifen). AC50 values were determined from concentration-response data modeled with the standard Hill equation. P53 assay protocol: 1. Reagent; 5 uL H1299-p53A138V or H1299-neo cell cells/well 2. Time; overnight; 37C incubation 3. Compounds; 23 nL; 5.9 nM to 46 uM 4. Controls; 23 nL; Tamoxifen 100 uM 5. Time; 24 hr; 39C incubation 6. Reagent; 3 uL; ATP_Lite reagent 7. Time; 20 min; Room Temperature 8. Detection; Luminescence; Viewlux plate reader Keywords: p53, synthetic lethal, cancer, cell viability, cytotoxicity, H1299 cell line, luminescence, MLSMR, MLSCN, NIH Roadmap, qHTS, NCGC
On the technique in general: In qHTS, concentration-response curves come from the screen itself.
Consider `CCOc1ccc(C(NC(=O)c2cc(OC)c(OC)c(OC)c2)c2cc(Cl)c3cccnc3c2O)cc1` (stereo not given), for which the Potency is 3.55 µM (active).

Consider `COC(=O)COc1cc(C)cc2oc(=O)c3c(c12)CCCC3`, for which the Potency result was “inactive”.

As to `CN(C)c1cccc(C(=O)Nc2nc3ccc(S(=O)(=O)NC(C)(C)C)cc3s2)c1`, the Potency entry was “inactive”.

As for `Cc1ccc(-n2c(/C=C/c3cccc(C(F)(F)F)c3)nc3ccccc3c2=O)cc1`, the Potency result is “inactive”.

Take `O=C(Nc1ccc(Cl)cc1C(=O)c1ccccc1)c1cc(Cl)cc(Cl)c1`: the Potency result was “inactive”.
